Source: PubChem BioAssay (The Scripps Research Institute Molecular Screening Center)
Rows were chosen to be rich in hits. Some 4.1% of all compounds tested hit in one or more screens of this group.
ssDAF-12 act = activators of S. stercoralis DAF-12 nuclear receptor; HEK293 ssDAF-12/GRIP1 lit1-tk-luc reporter, luminescence; % of 3 µM dafachronic acid response; activation, % at 6.8 µM; 1% of 370,000 active;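 active means activation above the mean over all tested compounds plus 3 SD, cut at about 0.9% in these data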
DAX1 inh-1 = NR0B1 (DAX1) inhibition. inhibition, % at 6.75 µM. 0.99% of 340,000 active. AID 504766. HEK293 Gal4-DAX1 luciferase reporter, luminescence. P51843;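 active means inhibition above the mean over all tested compounds plus 3 SD, cut at about 4.2% in these data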;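 further: inhibition shows as a rise in luminescence from relieved DAX1 repression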
hcDAF12 agonist = H. contortus DAF-12 activation, primary screen; HEK293 hcDAF-12 lit1-tk-luc reporter, luminescence; 0% DMSO, 100% Δ7-dafachronic acid; activation, % at 6.8 µM; 1.4% of 370,000 active; AID 652067;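 active means activation above the mean of all tested compounds plus 3 SD, cut at about 5.5% in these data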
DAX1 inh-2 = blocks DAX1 repression of SF-1 activated StAR promoter. AID 652010. inhibition, % at 6.8 µM. HEK293T StAR-luciferase reporter, SF-1/DAX-1 repression relief. 1.1% of 370,000 active;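 active means inhibition above the mean over all tested compounds plus 3 SD, cut at about 3.6% in these data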;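 further: higher inhibition means more luminescence from relief of DAX-1 repression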
hgDAF-12 ag = activates the H. glycines DAF-12 receptor ligand-binding domain. HEK293 GAL4-hgDAF12 UAS-luciferase reporter, agonist luminescence; normalized to butyrate control. activation, % at 6.8 µM. 1.8% of 370,000 active;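 active means activation above a cutoff set at the mean of all screened compounds plus 3 SD, cut at about 10% in these data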
DAX1 conf = confirmation of human DAX1 (NR0B1) inhibitors; shares compounds with DAX1 inh-2; HEK293T StAR-promoter luciferase reporter, SF-1/DAX-1 repression; inhibition, % at 6.8 µM; 87% of 2,400 active;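 active means inhibition above the average of every tested compound plus 3 SD, cut at about 3.8% in these data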;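 further: active compounds raise luminescence by relieving repression of the StAR reporter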
Target sequence (P51843 whole entry, looked up): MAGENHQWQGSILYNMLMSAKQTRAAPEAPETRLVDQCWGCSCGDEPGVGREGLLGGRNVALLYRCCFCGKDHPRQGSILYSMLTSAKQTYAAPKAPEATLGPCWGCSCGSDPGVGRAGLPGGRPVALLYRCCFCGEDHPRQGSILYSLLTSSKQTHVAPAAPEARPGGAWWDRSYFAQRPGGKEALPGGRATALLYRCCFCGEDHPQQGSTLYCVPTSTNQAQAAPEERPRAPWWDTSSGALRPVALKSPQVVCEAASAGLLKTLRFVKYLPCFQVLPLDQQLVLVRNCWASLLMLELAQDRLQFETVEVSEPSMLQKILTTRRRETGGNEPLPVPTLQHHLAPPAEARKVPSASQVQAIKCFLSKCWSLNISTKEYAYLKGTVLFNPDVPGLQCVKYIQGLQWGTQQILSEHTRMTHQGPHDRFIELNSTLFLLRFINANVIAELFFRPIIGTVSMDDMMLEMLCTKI
SF1 AF2mut Luc = nonselective inhibitor or artifact in SF-1 mutant DAX1 counter-screen | shares compounds with DAX1 inh-2 | HEK293 StAR-luciferase, SF-1 AF2 mutant, luminescence | inhibition, % at 6.8 µM | 78% of 2,400 active;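 active means inhibition above the mean of all tested compounds plus 3 SD, cut at about 3% in these data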
Large screens that a line does not name were inactive (follow-up assays come after a bar, where shown).

Cc1cc(S(=O)(=O)Nc2ccc(C(=O)NCC3(N4CCCCC4)CCCCC3)cc2)ccc1F	DAX1 inh-2 7.4 | DAX1 conf 7.6 | SF1 AF2mut Luc 6.1
COC(=O)c1sccc1NC(=O)COc1ccc(F)cc1Cl	none
Cc1ccc2nc(-c3ccccc3)c(CN3CCSCC3)n2c1	none
CCCC(=O)Nc1ccc(-c2csc(-c3cccnc3)n2)cc1	none
COc1cc(C(=O)NCCCN2CCCC2=O)cc(Br)c1OCc1ccccc1	none
COc1ccc(CCNC(=O)c2cccn2C)cc1	DAX1 inh-2 6.3 | DAX1 conf 7.8 | SF1 AF2mut Luc 6.5
CCOC(=O)C1=NOC(C(=O)Nc2nccs2)(C(=O)C2CC2)C1 (stereo unspecified)	none (no result: DAX1 inh-1)
O=C(NC1CCS(=O)(=O)C1)Oc1ccccc1 (stereo unspecified)	none
O=C(O)c1cccc(NC(=S)NC(=O)c2ccc3ccccc3c2)c1	DAX1 inh-2 10.6 | DAX1 conf 8.0 | SF1 AF2mut Luc 4.4
Cc1nc(-c2cccc(NC(=O)c3ccco3)c2)cs1	DAX1 inh-2 4.7 | DAX1 conf inactive | SF1 AF2mut Luc inactive
Cc1sc(=NC(=O)c2ccco2)n(C)c1-c1ccccc1	DAX1 inh-2 5.5 | DAX1 conf 13.6 | SF1 AF2mut Luc 6.3
Cc1ccc(S(=O)(=O)NCC(=O)OCC(=O)Nc2ccc(C)c(S(=O)(=O)N3CCOCC3)c2)cc1	none
N#CCC(=O)N/N=C\c1cccc(OC/C=C/c2ccccc2)c1	DAX1 inh-2 13, hgDAF-12 ag 11 | DAX1 conf 14 | SF1 AF2mut Luc 6.9
CCCCN1C(=O)N2Cc3ccc(C)cc3C2CS1(=O)=O (stereo unspecified)	none (no result: DAX1 inh-1)
CC(=O)Nc1nnc(COc2ccc(Cl)cc2)s1	DAX1 inh-2 5.5, hgDAF-12 ag 12.8 | DAX1 conf 6.2 | SF1 AF2mut Luc 3.0
Nc1ncnc2c1ncn2[C@@H]1O[C@H](CNCc2ccc(-n3cccn3)cc2)[C@@H](O)[C@H]1O	none (no result: ssDAF-12 act, hcDAF12 agonist, DAX1 inh-2, hgDAF-12 ag)
COc1ccccc1C(=O)Nc1cc(C)ccc1NC(=O)c1ccco1	none
Cc1nc2nc(-c3cccnc3)nn2c(C)c1Cl	none
O=C(c1ccc(-c2ccccc2Cl)o1)N1CCCCCCC1	DAX1 inh-2 5.4, hgDAF-12 ag 10.8 | DAX1 conf 8.4 | SF1 AF2mut Luc 6.1
O=C(CSc1nnc(SCC(=O)c2ccco2)s1)c1ccco1	none
OC[C@H]1O[C@H](c2nc(-c3nc(-c4cccs4)no3)cs2)C[C@@H]1O	DAX1 inh-2 4.8, hgDAF-12 ag 12 (no result: DAX1 inh-1) | DAX1 conf 5.7 | SF1 AF2mut Luc inactive
CC(C)NC(=O)N[C@H]1CC[C@H](CC(=O)NCc2ccc(Oc3ccccc3)cc2)O[C@@H]1CO	DAX1 inh-2 4.5 (no result: DAX1 inh-1) | DAX1 conf inactive | SF1 AF2mut Luc inactive
O=C(NCCC1=CCCCC1)C1CCN(S(=O)(=O)c2ccc(Br)s2)CC1	none
CC(=O)N1CCOc2ccc(S(=O)(=O)NC[C@H]3O[C@@H](n4ccc(=O)[nH]c4=O)[C@H](O)[C@@H]3O)cc21	none
COc1ccc(S[C@]2(C(=O)N3CCN(c4ncccn4)CC3)CC(=O)N(C(=O)C3CC3)[C@@H]2c2ccc(OC)cc2)cc1	none (no result: DAX1 inh-1)
CCCN(CCC)S(=O)(=O)c1cccc(C(=O)N=c2sccn2C)c1	none
O=C(CNC(=O)c1ccc2c(c1)OCO2)Nc1ncccc1O	DAX1 inh-2 5.3 | DAX1 conf 6.1 | SF1 AF2mut Luc 3.7
O=C(O)c1cccc(N/N=C/c2cn(-c3ccccc3)nc2-c2cccs2)c1	DAX1 inh-2 6.4 | DAX1 conf 17.9 | SF1 AF2mut Luc 9.2
COc1ccc(C(=O)NCCc2c[nH]c3ccccc23)cc1	none
C[C@@H]1CCCN1c1cccc2c1S(=O)(=O)N(C1CC1)CCCO2	none (no result: DAX1 inh-1)
CCOC(=O)[C@@]12CCCC3=C1N(CCC3)C(=O)[C@H]2CC(=O)NCCCN1CCCC1=O	none (no result: DAX1 inh-1)
CCOc1c(Cl)cc(C(=O)Nc2cccc(C(=O)O)c2)cc1Cl	DAX1 inh-2 7.6 | DAX1 conf 6.5 | SF1 AF2mut Luc 4.6
CS(=O)(=O)Nc1ccc(C(=O)Nc2ccccc2Cl)cc1	none (no result: DAX1 inh-1)
CCCc1nnc(SCC(=O)Nc2ccc(NC(C)=O)cc2)n1-n1cccc1	none
